About 3,700 (7%) of roughly 53,000 sequences were called active.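 The calls were made as follows: active = gene knockdowns whose robust z-score for IL-1 alpha signal is at least 2 or at most -2, so actives lie on both sides; inactive = the rest.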 The full list was thinned out, with actives kept by preference.

A short description of this test: Components of the Cytosolic LPS Sensing Pathway: Gene Identification via Genome-wide siRNA Screen.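 Also: robust z of the log signal after scaling to non-targeting control siRNA wells of the plate.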 To be noted: RAW264.7 macrophages, IL-1a HTRF, actives lie on both sides, screened at 100 nM (by protocol), cells primed 5 h with Pam3CSK4 first. In a few lines:
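RAW264.7; siRNA 100 nM final, RNAiMAX, 48h 37 degrees C; Pam3CSK4 5 h; LipidA + TransIT-TKO 24 h; IL-1a HTRF; CellTiter-Glo viability; robust z vs negative-control median.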
As for “CCGUGAAUUUGGAUGAUGGTT against T2”, the z-score was -1.98 (inactive). On to GGUUGAUGACAACAAGAAATT against Rps12, for which the z-score was -0.368 (inactive). In the case of GGAAAAUCCCUGUGUCCGATT against Spdye4a, the z-score is -1.34 (inactive).

On to CCGAAGCUUUAUCUUCUAUTT against Pkd2, for which the z-score was -0.719 (inactive). GCGAUAUGCCCUAACUGGATT against Mmp24: the z-score was 0.967 (inactive). For the sequence GGAGACAAACUCAAAACUGTT against Lyplal1, the z-score is -1.12 (inactive). With CGAGUUUGACCGGACCAUCTT against Ssna1 the figure was 2.44 (active); with CGGCCUUCUCUACAAAUCATT against Rbfa, 0.816 (inactive); with GGAAAGGAGAGGUGUGUUCTT against Asb7, 0.431 (inactive).

Turning to GGAAAUGUCAUGACCUUGATT against Tnfaip6, the z-score is -1.89 (inactive). Take GGAGUUGUAGUGAGGGUCATT against Fcgbp: the z-score was -0.971 (inactive). Turning to GGCCUAGCAAUUCUUGAGCTT against Gm5087, the z-score is -0.18 (inactive). AACACUGGGUACAUCUACATT against H2-Q7: the z-score is 1.75 (inactive).

For the sequence GGGAACCUUACUGUGUUAUTT against Gpr85, the z-score was 0.477 (inactive). CCUACAGAGUACCCUGUCUTT against Gas2l2: the z-score is -2.56 (active).

Consider CGACUGGGUCUUAUGUUUATT against Tas2r121, for which the z-score was -0.105 (inactive). CGGUCUUUAUUACAUAAUCTT against Ptpro: the z-score is -0.757 (inactive). With AGUCUCCAAAUGCAUUUAATT against Serpinb9g, the z-score is -2.5 (active). On to GCUCACUAUGUAAAGAGAATT against Itpk1, for which the z-score is 0.807 (inactive). Take GGACUUACUGACAAGAAACTT against Pcdhgb8: the z-score is -0.52 (inactive). Turning to GGUUCCUUAAUCACUUUGCTT against Ndufa9, the z-score was -0.139 (inactive).

For GGAGUCUCCCAAAUGAAGATT against Son, the z-score is -2.84 (active). For the sequence GGCCAUUAACAGCAGUCUGTT against Kifc5b, the z-score is -1.71 (inactive).

With CGUCUAGGAAGGAAACAGGTT against Stk32a, the z-score is -1.54 (inactive). With UGAUAUCGGAACAGAGAUGTT against Tbx15, the z-score was -0.467 (inactive). Next, GCAGUUACUUAUCAUCUGGTT against Inca1: 0.00859 (inactive); GCAUCUCCCUUAUGUCUGUTT against Nubp2: 2.12 (active); GCUAGGUGAUCAGAGAACUTT against Nsl1: 0.222 (inactive). Consider GGAGGUUGGGAUGAAUUAUTT against Rab6b, for which the z-score was 4.26 (active).

Take CCUAUUCUUAACACCCUUGTT against Tfr2: the z-score was 0.891 (inactive).

Regarding GGUCGUCGUGAGAUCUUAUTT against Prlhr, the z-score is -0.342 (inactive). Consider GGGAUACAAUGUAACAUACTT against L1cam, for which the z-score was -0.0915 (inactive). For GCGGGAGCUUAGCUUUUAUTT against G6pc3, the z-score was 3.33 (active). Turning to CCUUAAGCAGAGUUCAAAGTT against Timm22, the z-score was 0.197 (inactive).

For GGUAAAAAGUACAAGUGGGTT against Slc17a5, the z-score is -0.909 (inactive). With GAACAUCAUCUCACACUCATT against Olfr874 the figure was -0.000467 (inactive). With GCAAAUCGACCACUUUCCGTT against Cacng2, the z-score is 4 (active).

On to GGAACAGCUGACCUACUUUTT against Ahi1, for which the z-score was 1.08 (inactive). Consider GGAUUUUGACAGUCUGUGUTT against Endou, for which the z-score was -0.438 (inactive). For GAAGGACACCCUUAUAUUUTT against Olfr1216, the z-score was 0.892 (inactive). As for GGAAGAACCCUGCUACAUCTT against Mrpl37, the z-score was 0.764 (inactive).

As for GGUAUUUAAGUGAUACAUCTT against Ddost, the z-score is -0.321 (inactive). Consider GGAGUACAGCAUCUCAGCATT against Cacng1, for which the z-score was -2.17 (active).

Take GCCUAAAAACUCUAAAUCUTT against Mmut: the z-score was -0.0189 (inactive). Next, GGAAAAGGAGGAGAGUUAUTT against Nkapl: 0.153 (inactive). With GGUUUUGGGUCUAUGCUUCTT against Sde2 the figure was 0.311 (inactive). With GCCACAGAGCUAGACUGUCTT against Wdr86 the figure was 0.241 (inactive); with GGGAUAAUAAUGUUGAUUGTT against Mrc1, -0.152 (inactive); with GGGACAAAAGCAAUCAAACTT against H2-M11, 2.06 (active). On to GGUACAUCUAUUUCUUGUUTT against Ncam2, for which the z-score was -1.2 (inactive). Consider GCCAUGAUUUUCAUGUACGTT against Olfr711, for which the z-score is 0.241 (inactive). With GGAACAUAUGCAGAAUUUATT against Adgrb3 the figure was 0.509 (inactive). Next, GCACUUUGUGCUAUAUAAGTT against Mapk14: 0.616 (inactive); GGAAAAGGUCAUUAUCAUUTT against Hsf3: -2.11 (active); GGAAGGAGCUUCGAAAAAATT against Pex16: 0.129 (inactive).

As for GGUGACCUUACCUAAUGUATT against Mettl18, the z-score was 0.578 (inactive).

For CAGCUGAGAUUGAUGGCCATT against Olfr313, the z-score was -0.6 (inactive).

For the sequence GGUGCAGAAGCUCAAGUUCTT against Cpne2, the z-score is 2.44 (active). For GGCAUGUAAUUUGAUGAUCTT against Mansc1, the z-score is -1.48 (inactive). Consider GGAUUCUGCUAGCAGUUCATT against Csn1s2a, for which the z-score was -0.477 (inactive). Consider GGAGAAGGCAACUUCUGUUTT against Zfp641, for which the z-score was 0.19 (inactive). As for GGAGCUGAUGGUUGAAUGUTT against Ehbp1, the z-score is 0.177 (inactive).

“GGUGCAGAGAAGAACAAGATT against Inpp1”: the z-score is -0.993 (inactive). On to “CCAUAUAACUGCCAAUAAUTT against Ankrd7”, for which the z-score is -2.02 (active). In the case of GCAGUGUAAUGUGGCCUACTT against Rorc, the z-score is 0.682 (inactive). With GGACUGUGAACAACUUUCGTT against Tcim the figure was -1.07 (inactive); with GCUUCUGUGGGCAACAGUUTT against Cryba1, 0.0577 (inactive); with GGCAGUUAUCUCCUAAUGCTT against Zfp934, -0.383 (inactive).

CCAUCUAGUGCUGUAUUUCTT against Rnf215: the z-score is 0.67 (inactive). Next, CCAUCAGUUUCAUUAUUGGTT against Fpr-rs6: -0.605 (inactive); GCCUAAACCUGAGUUAUAATT against Lrig1: 2.34 (active). With “GGAAUUUGUGACCAACUAUTT against Rbm4b” the figure was 1.07 (inactive).

On to GGUUGUCUUUCUACUCGGGTT against Plpp1, for which the z-score was 1.37 (inactive). With CGGUUAGUCUGUCAGUAUCTT against Xrcc3, the z-score is 0.488 (inactive). Next, GGCUUCAGUGAUGAAUGAATT against Tor1aip1: -0.594 (inactive); GGGAGUUUGAUUCUGACUCTT against Ank3: -0.264 (inactive). Consider GGAGAAGCUAAGAAACGAGTT against Acyp2, for which the z-score was -0.696 (inactive). Next, GCCACACACCUUCUAUAAUTT against Ptprs: -0.62 (inactive); GCCACGUGAUAGUAAUAAATT against Psmd12: 0.0999 (inactive); CCUCAAUUGCAUGUGACCUTT against Itgb1bp1: -2.32 (active). Take UCUCCUACCUAUGCACAUATT against Panx2: the z-score is -0.925 (inactive).

Turning to GGCCAUCAGUAUCAGCAAATT against Hip1r, the z-score is 0.547 (inactive). In the case of GGUUUAGCUGCAUUAAAAGTT against Lrrc27, the z-score is 0.956 (inactive).

As to GCUAUUAGGAAAUGAAAGATT against Ncald, the z-score is 0.384 (inactive). With GCCGAGAUGAGCUCCUAAUTT against Krt27 the figure was 1.29 (inactive); with CGGACUAUUGGAGACCAACTT against Gpsm2, 2.16 (active); with GGACAUCUGUGUUAAAUUUTT against Npy1r, -0.47 (inactive).

For the sequence GGUACAACUGCUCAUUUUUTT against Rhbdd1, the z-score is -0.0082 (inactive). As for CCUGAUUCCAAAUGUGUUUTT against Sgcb, the z-score was 0.158 (inactive).

On to GGAUUAAUCAAACUGAGAGTT against Lrrtm2, for which the z-score is -1.24 (inactive). Turning to CCAACAAAAGCCUAUUCGGTT against Hsh2d, the z-score is -0.169 (inactive).

On to GGAGAAAUGUCAGUGCGAUTT against Mlc1, for which the z-score is 0.431 (inactive). With CCUAUGCAUCCCUGACUACTT against Tmem126b, the z-score is 5.07 (active).

Turning to GCACCUAGCAUAGCAAUGGTT against Slc24a1, the z-score is 0.695 (inactive). Next, GGCAGUUUGACAACUUUAATT against Fibp: -0.653 (inactive); CCACAGUACGCUGAAAUCCTT against Morf4l1: -2.27 (active). Turning to GCUACAAAGAGUAAAACUGTT against Zfp251, the z-score is 1.01 (inactive). With GGGUAUCAGUGCCUUCCUGTT against Acads the figure was -1.05 (inactive). For the sequence GGUCAGAAAUUCUAAGUUGTT against Gpatch2, the z-score was 1.09 (inactive). Regarding GGUGACACCCAGAAUGAGCTT against Htatsf1, the z-score is 1.81 (inactive). As for CGAUGACGAUGCCUAACCATT against Dgkeos, the z-score is -2.34 (active). For the sequence GGUGUUUAAUAAUGUUGUCTT against Olfr976, the z-score was -0.27 (inactive).

In the case of GGCAAAAUAUUGCACAGCGTT against Tsga10, the z-score was -0.474 (inactive).

Regarding GCAGUGAUCCGGAACAAAUTT against Tmc3, the z-score is -0.455 (inactive).

In the case of CGGGACACUUGAAUUGGCUTT against Frmd4a, the z-score is -2.25 (active).

Take GCCAGUGUUAUCCAGGACUTT against Cggbp1: the z-score is 1.35 (inactive).

With GCGUAUUACAGACAGUGACTT against Izumo1, the z-score is 0.023 (inactive). On to CCAAUCCUCAACCUUGAAUTT against Ddx19a, for which the z-score was 0.0508 (inactive).

The values above are taken from PubChem BioAssay AID1508600 (Functional Genomics Laboratory (NCATS/FGL), 2020).
